The subject of test [1] is PRMT1 (protein arginine N-methyltransferase 1). As to the kind of experiment: PRMT1 binders on small-molecule microarrays, primary screen, biochemical, small-molecule microarray, 635 nm fluorescence (AID 1088).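 Further: binding of Prmt1 protein to compounds spotted on small-molecule microarray slides.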 Conditions: small-molecule microarray binding, higher = more signal.
A short description of test [2]: yeast growth modulation, basal conditions, primary screen, YJM789 clinical isolate, OD600, 24 h (AID 1089).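 Further: growth of clinical yeast isolate S. cerevisiae YJM 789 seeded 1000 cells per well; test concentration not given here.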 Conditions: S. cerevisiae YJM789 growth, higher = more signal, called active from +8 up or from −8 down.
A short description of test [3]: fission yeast growth modulation, primary screen, strain 972, OD600, 24 h, no modulator (AID 1090).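 Further: basal condition with compound alone and no growth modifier present; test concentration not given here.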 Conditions: S. pombe 972 growth, higher = more signal, called active from +8 up or from −8 down.
Test [4] in a line: S. cerevisiae growth modulation with rapamycin, primary screen, strain BY4716, OD600, 96 h (AID 1091). Further: test concentration not given here. Conditions: higher = more signal, called active from +8 up or from −8 down.
For test [5], the target named is Torsin-1A-interacting protein 2 (Homo sapiens) (UniProt Q8NFQ8). The test is described as follows: LULL1 binders on small-molecule microarray, primary screen, cell lysate, human LULL1 lysate, 635/667 nm fluorescence (AID 1092).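 Further: probe is lysate of COS7 cells overexpressing human LULL1; score merges per-feature 667 nm fluorescence with signal-to-noise.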 Conditions: hLULL1 lysate binding, 635 nm fluorescence, higher = more signal.
Chain of Torsin-1A-interacting protein 2 (Homo sapiens) (Q8NFQ8 whole entry, looked up): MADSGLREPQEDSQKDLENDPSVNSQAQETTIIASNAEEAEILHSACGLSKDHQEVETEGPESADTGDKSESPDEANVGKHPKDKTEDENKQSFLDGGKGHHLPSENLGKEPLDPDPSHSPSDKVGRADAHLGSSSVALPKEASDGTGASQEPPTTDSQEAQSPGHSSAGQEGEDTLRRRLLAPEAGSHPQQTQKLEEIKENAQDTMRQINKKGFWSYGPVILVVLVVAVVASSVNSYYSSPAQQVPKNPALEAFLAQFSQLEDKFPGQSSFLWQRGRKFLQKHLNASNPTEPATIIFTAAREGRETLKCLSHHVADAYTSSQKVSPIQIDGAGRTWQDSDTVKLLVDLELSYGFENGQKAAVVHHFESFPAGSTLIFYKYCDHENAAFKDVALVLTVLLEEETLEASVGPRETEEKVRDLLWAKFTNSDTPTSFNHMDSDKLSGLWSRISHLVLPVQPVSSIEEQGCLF
The nature of test [6]: E. coli growth modulation, two-sided OD650, primary screen, E. coli filamentation project, strain DRC41, 24 h (AID 1093).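 Further: MC1000 strain lacking acrAB efflux and sulA so SOS filamentation is blocked; test concentration not given here.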 The following applies: OD650, 24 h, higher = more signal, called active from +8 up or from −8 down.
A short description of test [7]: small-molecule microarray binders of probe aLefty2, primary screen, biochemical, biotinylated probe, 635/667 nm fluorescence (AID 1094).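 Further: score merges spot fluorescence near 667 nm with spot signal-to-noise ratio.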 The following applies: higher = more signal.
Test [8] relates to Noggin (protein binding on small-molecule microarray). The test is described as follows: Noggin binders on small-molecule microarray, primary screen, biochemical, 635/667 nm fluorescence (AID 1095).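 Further: score merges 667 nm feature fluorescence with signal to noise over triplicate slides.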 The following applies: 635 nm fluorescence, higher = more signal.
Test [9] has as its target Neurogenic locus notch homolog protein 3 (Homo sapiens) (UniProt Q9UM47). The test is described as follows: NOTCH3 binders on small-molecule microarray, primary screen, biochemical, 635/667 nm fluorescence (AID 1096). The following applies: NOTCH3 binding, 635 nm fluorescence, higher = more signal.
Test [10] can be described thus: small-molecule microarray binders of probe aEGFR, primary screen, biochemical, biotinylated probe, 635/667 nm fluorescence (AID 1097).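 Further: probe is a biotinylated anti-EGFR antibody binding compounds printed on slides; score combines fluorescence near 667 nm and signal to noise of each spot.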 Conditions: higher = more signal.
In test [11] the test system is Plasmodium falciparum Sir2 (PF13_0152, Sir2A). As to the kind of experiment: pfSir2 binders on small-molecule microarrays, primary screen, biochemical, small-molecule microarray, 635 nm fluorescence (AID 1098).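 Further: score merges spot fluorescence intensity with its signal-to-noise ratio.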 Conditions: small-molecule microarray binding, fluorescence 635 nm; higher = more signal.
Test [12] in a line: small-molecule microarray binders of probe aDKK1, primary screen, biochemical, biotinylated probe, 635/667 nm fluorescence (AID 1099).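 Further: score merges 667nm spot fluorescence with signal to noise across triplicate slides; reference of the scale not given here.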 The following applies: higher = more signal.
Test [13] can be described thus: small-molecule microarray binders of probe aCHRDL2, primary screen, biochemical, biotinylated probe, 635/667 nm fluorescence (AID 1100). The following applies: higher = more signal.
A short description of test [14]: splicing luciferase reporter signal modulators, primary screen, spliceosome inhibition project, cell-based, HEK293, splice +/- reporter (AID 1101).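 Further: HEK293 cells carrying a splicing-competent luciferase reporter gene; test concentration not given here.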 Conditions: luminescence, 24 h, higher = more signal, called active from +8 up or from −8 down. In general terms: Reporter assays use an easily measured gene product as a stand-in for the process of interest.
The target of test [15] is Fibroblast growth factor 10 (Homo sapiens) (UniProt O15520). The test is described as follows: FGF10 binders on small-molecule microarrays, primary screen, biochemical, small-molecule microarray, 635 nm fluorescence (AID 1102). Conditions: FGF10 binding, fluorescence 635 nm, higher = more signal.
Chain of Fibroblast growth factor 10 (Homo sapiens) (O15520 whole entry, looked up): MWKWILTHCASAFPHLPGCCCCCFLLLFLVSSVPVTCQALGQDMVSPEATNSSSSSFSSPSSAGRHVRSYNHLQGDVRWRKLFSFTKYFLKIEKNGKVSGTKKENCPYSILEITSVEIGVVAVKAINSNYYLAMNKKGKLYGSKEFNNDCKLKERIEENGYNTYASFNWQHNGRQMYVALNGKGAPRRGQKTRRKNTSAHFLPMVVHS
Test [16] relates to glycogen synthase kinase-3 (GSK3A per assay name; protocol says GSK3B). The test is described as follows: GSK3 binders on small-molecule microarrays, primary screen, biochemical, small-molecule microarray, 635 nm fluorescence, GSK3A (AID 1103). Further: the record names both GSK3A and GSK3B. The following applies: small-molecule microarray binding, fluorescence 635 nm; higher = more signal.
The target in test [17] is Epidermal growth factor receptor (Homo sapiens) (UniProt P00533). As to the kind of experiment: EGFR binders on small-molecule microarrays, primary screen, biochemical, small-molecule microarray, 635 nm fluorescence (AID 1104).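 Further: score merges 667 nm emission intensity with spot signal to noise over triplicate slides.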 Conditions: EGFR binding, higher = more signal.
Chain of Epidermal growth factor receptor (Homo sapiens) (P00533 whole entry, looked up): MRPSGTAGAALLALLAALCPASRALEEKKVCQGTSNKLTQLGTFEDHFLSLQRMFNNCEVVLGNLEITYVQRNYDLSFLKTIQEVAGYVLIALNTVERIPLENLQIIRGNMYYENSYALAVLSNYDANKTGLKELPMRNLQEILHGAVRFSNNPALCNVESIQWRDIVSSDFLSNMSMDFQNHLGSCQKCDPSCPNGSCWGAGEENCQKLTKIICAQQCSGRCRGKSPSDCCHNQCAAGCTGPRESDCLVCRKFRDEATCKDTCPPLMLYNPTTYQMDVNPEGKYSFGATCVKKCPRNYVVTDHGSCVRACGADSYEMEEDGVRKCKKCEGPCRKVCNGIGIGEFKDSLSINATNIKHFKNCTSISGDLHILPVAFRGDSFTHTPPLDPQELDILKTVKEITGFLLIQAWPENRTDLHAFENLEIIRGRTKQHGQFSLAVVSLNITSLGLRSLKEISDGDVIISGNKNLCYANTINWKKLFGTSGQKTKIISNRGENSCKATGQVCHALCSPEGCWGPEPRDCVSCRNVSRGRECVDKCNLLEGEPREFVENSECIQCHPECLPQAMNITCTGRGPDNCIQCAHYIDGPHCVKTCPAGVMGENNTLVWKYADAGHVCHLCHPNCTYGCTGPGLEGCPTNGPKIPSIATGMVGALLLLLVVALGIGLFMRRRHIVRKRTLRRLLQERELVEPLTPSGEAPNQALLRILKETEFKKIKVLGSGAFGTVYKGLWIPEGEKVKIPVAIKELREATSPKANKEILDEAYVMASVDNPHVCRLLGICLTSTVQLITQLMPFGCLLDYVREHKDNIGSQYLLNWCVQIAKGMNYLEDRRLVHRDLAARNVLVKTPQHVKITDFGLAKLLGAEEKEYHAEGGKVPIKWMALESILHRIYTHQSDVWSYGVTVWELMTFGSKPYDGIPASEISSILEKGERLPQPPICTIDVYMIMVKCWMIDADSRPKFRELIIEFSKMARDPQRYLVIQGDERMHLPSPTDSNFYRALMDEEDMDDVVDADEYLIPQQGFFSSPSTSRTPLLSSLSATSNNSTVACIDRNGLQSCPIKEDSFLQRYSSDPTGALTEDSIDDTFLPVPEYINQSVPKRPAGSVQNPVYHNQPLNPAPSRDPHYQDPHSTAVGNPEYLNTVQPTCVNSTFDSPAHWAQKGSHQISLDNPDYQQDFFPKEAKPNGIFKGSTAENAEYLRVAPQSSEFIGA
The target in test [18] is Follistatin-related protein 3 (Homo sapiens) (UniProt O95633). The test is described as follows: FSTL3 binders on small-molecule microarrays, primary screen, biochemical, small-molecule microarray, 635 nm fluorescence (AID 1105).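 Further: score merges emission near 667 nm and signal to noise per printed spot across three slides.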 The following applies: FSTL3 binding, higher = more signal.
Chain of Follistatin-related protein 3 (Homo sapiens) (O95633 whole entry, looked up): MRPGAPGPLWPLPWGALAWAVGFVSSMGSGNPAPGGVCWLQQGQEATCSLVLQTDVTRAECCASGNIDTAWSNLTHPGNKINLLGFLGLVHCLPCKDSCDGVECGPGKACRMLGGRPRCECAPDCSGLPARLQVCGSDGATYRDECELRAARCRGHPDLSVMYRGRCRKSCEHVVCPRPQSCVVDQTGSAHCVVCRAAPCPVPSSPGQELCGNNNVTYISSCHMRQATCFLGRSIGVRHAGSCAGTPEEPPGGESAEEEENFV
For test [19], the target named is Dickkopf-related protein 1 (Homo sapiens) (UniProt O94907). The test is described as follows: DKK1 binders on small-molecule microarrays, primary screen, biochemical, small-molecule microarray, 635 nm fluorescence scan (AID 1106).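 Further: score merges emission near 667 nm with signal to noise over three replicate slides.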 The following applies: DKK1 binding, higher = more signal.
Chain of Dickkopf-related protein 1 (Homo sapiens) (O94907 whole entry, looked up): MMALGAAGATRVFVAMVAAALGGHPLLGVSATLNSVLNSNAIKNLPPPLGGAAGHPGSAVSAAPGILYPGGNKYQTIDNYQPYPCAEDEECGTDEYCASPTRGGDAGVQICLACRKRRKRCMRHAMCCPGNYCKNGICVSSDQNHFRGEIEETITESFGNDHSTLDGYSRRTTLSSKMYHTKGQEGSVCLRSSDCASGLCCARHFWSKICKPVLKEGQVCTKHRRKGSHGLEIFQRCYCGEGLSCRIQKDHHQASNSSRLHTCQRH
The subject of test [20] is Inhibin beta A chain (activin A). The test is described as follows: INHBA (activin A) binders on microarrays, primary screen, biochemical, small-molecule microarray, 635 nm fluorescence scan (AID 1107).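 Further: mouse activin A protein probed at 4.33 µg/mL on printed slides; score merges bound-protein fluorescence near 667 nm with spot signal-to-noise.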 The following applies: small-molecule microarray binding, higher = more signal.

Calls of active or inactive are those of the source.

Chain of Neurogenic locus notch homolog protein 3 (Homo sapiens) (Q9UM47 whole entry, looked up): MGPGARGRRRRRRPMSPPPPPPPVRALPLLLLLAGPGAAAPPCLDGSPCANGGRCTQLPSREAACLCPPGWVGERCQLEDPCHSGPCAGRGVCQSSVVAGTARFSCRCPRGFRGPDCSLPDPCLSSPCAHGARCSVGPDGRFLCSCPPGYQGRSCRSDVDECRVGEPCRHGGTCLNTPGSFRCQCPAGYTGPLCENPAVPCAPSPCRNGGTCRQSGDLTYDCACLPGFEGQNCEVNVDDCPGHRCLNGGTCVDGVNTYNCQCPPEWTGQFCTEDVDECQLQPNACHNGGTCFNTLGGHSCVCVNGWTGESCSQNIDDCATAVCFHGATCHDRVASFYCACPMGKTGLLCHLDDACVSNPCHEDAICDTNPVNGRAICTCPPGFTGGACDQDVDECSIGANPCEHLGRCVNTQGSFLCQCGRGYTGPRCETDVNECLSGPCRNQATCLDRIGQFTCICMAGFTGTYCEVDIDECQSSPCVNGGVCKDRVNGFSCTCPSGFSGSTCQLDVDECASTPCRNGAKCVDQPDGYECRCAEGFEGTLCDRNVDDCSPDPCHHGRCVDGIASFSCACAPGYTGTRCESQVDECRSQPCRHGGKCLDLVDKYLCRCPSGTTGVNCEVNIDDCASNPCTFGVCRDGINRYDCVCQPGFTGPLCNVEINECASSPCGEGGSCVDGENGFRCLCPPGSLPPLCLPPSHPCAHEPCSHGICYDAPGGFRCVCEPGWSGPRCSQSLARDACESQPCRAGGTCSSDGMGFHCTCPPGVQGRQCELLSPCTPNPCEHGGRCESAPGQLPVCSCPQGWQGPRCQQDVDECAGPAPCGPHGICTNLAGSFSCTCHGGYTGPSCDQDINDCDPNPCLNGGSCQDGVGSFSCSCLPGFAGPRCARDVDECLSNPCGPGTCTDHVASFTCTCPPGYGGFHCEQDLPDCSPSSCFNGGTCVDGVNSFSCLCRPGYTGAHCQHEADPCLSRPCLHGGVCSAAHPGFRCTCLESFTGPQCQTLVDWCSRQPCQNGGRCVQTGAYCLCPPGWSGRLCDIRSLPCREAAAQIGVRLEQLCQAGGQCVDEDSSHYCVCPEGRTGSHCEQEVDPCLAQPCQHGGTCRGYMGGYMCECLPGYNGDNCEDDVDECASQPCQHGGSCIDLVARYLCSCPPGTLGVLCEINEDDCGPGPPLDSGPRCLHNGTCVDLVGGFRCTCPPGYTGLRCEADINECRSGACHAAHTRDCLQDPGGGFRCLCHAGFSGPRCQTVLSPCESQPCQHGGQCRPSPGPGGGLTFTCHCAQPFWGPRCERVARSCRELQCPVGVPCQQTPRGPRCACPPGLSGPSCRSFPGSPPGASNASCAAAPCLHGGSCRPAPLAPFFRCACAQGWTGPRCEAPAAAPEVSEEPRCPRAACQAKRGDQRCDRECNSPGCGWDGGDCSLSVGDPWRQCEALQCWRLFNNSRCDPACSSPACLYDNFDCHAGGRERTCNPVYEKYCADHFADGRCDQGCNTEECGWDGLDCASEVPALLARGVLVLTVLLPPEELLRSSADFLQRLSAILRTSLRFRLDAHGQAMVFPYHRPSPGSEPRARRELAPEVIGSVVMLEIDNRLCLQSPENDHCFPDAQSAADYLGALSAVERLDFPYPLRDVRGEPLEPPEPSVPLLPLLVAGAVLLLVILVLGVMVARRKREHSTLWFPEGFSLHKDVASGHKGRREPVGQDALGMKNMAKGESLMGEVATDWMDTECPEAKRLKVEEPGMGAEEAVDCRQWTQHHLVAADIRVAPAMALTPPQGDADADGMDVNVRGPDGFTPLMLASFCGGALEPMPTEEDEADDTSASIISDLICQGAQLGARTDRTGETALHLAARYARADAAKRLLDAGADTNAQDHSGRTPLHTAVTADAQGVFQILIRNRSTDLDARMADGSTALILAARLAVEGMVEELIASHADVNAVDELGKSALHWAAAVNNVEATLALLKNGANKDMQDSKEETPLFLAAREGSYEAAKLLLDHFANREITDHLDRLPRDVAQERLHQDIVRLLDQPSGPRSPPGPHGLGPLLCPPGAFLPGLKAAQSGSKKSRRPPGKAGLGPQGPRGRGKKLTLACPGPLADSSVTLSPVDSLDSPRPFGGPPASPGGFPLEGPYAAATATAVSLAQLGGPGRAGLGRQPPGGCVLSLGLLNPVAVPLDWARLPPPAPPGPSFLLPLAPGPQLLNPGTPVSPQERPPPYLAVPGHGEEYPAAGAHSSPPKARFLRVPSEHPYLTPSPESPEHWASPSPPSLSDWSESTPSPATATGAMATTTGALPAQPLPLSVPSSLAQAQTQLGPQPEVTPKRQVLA

Regarding `CN1C(=O)C2C=CC(C(O)c3ccc(Br)cc3)N(N(c3ccccc3)c3ccccc3)C2C1=O` (stereo not given), the composite z-score is 0.289 in [1]; 1.94 in test [5]; 0.238 in test [7]; -0.482 in test [8]; 0.585 in test [9]; 0.146 in test [10]. For the same molecule, the composite z-score in test [11] is 0.259; in test [12], 0.359; in [13], 1.04; in test [15], -0.14; in [16], -0.0403; in [17] it was -0.211. Moreover, the composite z-score in test [18] was 0.0397; in test [19], -0.626; in [20] it was 1.26. For the same molecule, the z-score in test [2] was 0.351 (inactive); in test [3], 1.27 (inactive); in test [4], 2.27 (inactive); in [6], -1.24 (inactive); in [14] it was 0.605 (inactive).

With `CC(C)(C)N1C(=O)[C@H]2[C@H]3[C@H](O)[C@H](O)CC(=NO[C@@H]4O[C@H](CO)[C@@H](O)[C@H](O)[C@H]4O)[C@@H]3CC[C@H]2C1=O`, the composite z-score was 1.49 in test [1]; 1.97 in test [5]; -0.217 in [7]; 0.564 in [8]; 0.794 in test [9]; -0.0229 in test [10]. For the same molecule, the composite z-score was 0.756 in [11]; -0.393 in [12]; -0.854 in [13]; 0.522 in test [15]; 0.869 in [16]; 0.768 in test [17]. The values for the composite z-score in test [18], in [19] and in test [20] were 1.01, 1.15 and 0.911, respectively. Also, the z-score in [2] is -0.233 (inactive); in test [3], -0.113 (inactive); in test [4], -1.47 (inactive); in [6] it was 0.637 (inactive); in [14] it was 0.519 (inactive).

For `COC(=O)C1=C(C)N(Cc2ccccc2)[C@]23O[C@](C(=O)OC)(C(=O)N2[C@@H]1c1ccccc1)[C@H]1CCOC(=O)[C@H]13`, the composite z-score is 0.33 in [1]; 0.257 in test [5]; -0.0638 in test [7]; 0.648 in test [8]; 1.07 in test [9]; -0.0152 in [10]. In addition, the composite z-score is 0.539 in test [11]; 0.057 in [12]; -0.733 in test [13]; 1.1 in test [15]; 0.466 in test [16]; 0.482 in test [17]. Moreover, the composite z-score in [18] is 0.63; in test [19], 0.971; in [20], 0.521. Further, the z-score in [2] is 0.828 (inactive); in test [3], 0.494 (inactive); in test [4], 1.71 (inactive); in test [6] it was 0.308 (inactive); in [14], -0.236 (inactive).

On to `Cc1ccc(C2CC=C(C(=O)O)CN2S(=O)(=O)c2ccc(C)cc2)cc1` (stereo not given), for which the composite z-score is 0.732 in [1]; 2.49 in test [5]; 0.0527 in test [7]; 0.153 in test [8]; 0.984 in test [9]; -0.071 in [10]. The composite z-score worked out at 1.3 in test [11]; 0.135 in test [12]; 0.665 in [13]; 0.31 in [15]; 0.834 in [16]; 0.201 in test [17]. Further, the composite z-score in test [18] was 0.338; in test [19] it was 0.0374; in [20], 0.584. Also, the z-score was 0.0388 (inactive) in [2]; 1.02 (inactive) in test [3]; 0.856 (inactive) in test [4]; -1.16 (inactive) in [6]; -0.16 (inactive) in [14].

In the case of `CN1C(=O)C2C=CC(C(O)c3ccc(I)cc3)N(NC(=O)OC(C)(C)C)C2C1=O` (stereo not given), the composite z-score in test [1] came out at 0.896; in test [5], 3.21; in test [7], 0.0607; in [8] it was 0.17; in [9], 1.04; in test [10], 0.157. The composite z-score in [11] worked out at 1.22; in [12], 0.829; in test [13], 1.05; in test [15] it was 0.599; in [16] it was 1.24; in test [17], 0.04. The figures for the composite z-score in [18], in test [19] and in test [20] were 0.925, -0.168 and 0.599, respectively. Also, the z-score in test [2] is 0.725 (inactive); in test [3], -0.424 (inactive); in test [4], 0.931 (inactive); in [6], -1.07 (inactive); in test [14] it was 2.31 (inactive).
